“And” between values parts separate entries of the source, which are not always exact repeats. Equal entries are not always repeated. Results filed as inconclusive are left out. The source holds several records for some structures; these can differ, active in one and inactive in another. The source made the active and inactive calls. The calls were made as follows, unless noted: active = hit-call score of the fitted dose curve at least 0.9, where 1 is the maximum; inactive = score below 0.9.
Key:
[1] = biological target: Retinoic acid receptor RXR-alpha (Homo sapiens) (UniProt P19793); test: ATG_RXRa_TRANS: Attagene TRANS-FACTORIAL HepG2 Assay for human Retinoid X Receptor alpha (RXRa) (AID 2283012; active = hit-call score of the fitted dose curve at least 0.9, where 1 is the maximum)
Chain of Retinoic acid receptor RXR-alpha (Homo sapiens) (P19793 whole entry, looked up, the tested form may be a part): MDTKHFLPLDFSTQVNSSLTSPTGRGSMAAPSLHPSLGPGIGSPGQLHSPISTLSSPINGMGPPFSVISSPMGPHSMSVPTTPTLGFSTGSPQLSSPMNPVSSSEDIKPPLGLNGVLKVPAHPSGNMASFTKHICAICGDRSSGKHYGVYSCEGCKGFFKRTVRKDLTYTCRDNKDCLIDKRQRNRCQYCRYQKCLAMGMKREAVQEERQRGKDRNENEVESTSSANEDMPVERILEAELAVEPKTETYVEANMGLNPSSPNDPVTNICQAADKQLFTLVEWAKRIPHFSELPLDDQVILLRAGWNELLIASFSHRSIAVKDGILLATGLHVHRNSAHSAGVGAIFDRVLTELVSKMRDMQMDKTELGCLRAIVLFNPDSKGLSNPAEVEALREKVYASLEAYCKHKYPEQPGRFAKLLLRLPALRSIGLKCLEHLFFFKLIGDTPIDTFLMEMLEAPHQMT
Method in brief: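 Read-out: fluorescent reporter-transcript fragments quantified by capillary electrophoresis after RT-PCR. Transiently transfected HepG2 cells carrying GAL4-UAS reporters and NR-GAL4 chimeras were exposed to chemical for 24 h; activity scored as increase over DMSO.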

[2] = biological target: human Retinoid X Receptor beta (RXRb), RXRB (gene 6257) (UniProt P28702); test: ATG_RXRb_TRANS: Attagene TRANS-FACTORIAL HepG2 Assay for human Retinoid X Receptor beta (RXRb) (AID 2283013; active = hit-call score of the fitted dose curve at least 0.9, where 1 is the maximum)
Chain of human Retinoid X Receptor beta (RXRb), RXRB (gene 6257) (P28702 whole entry, looked up, the tested form may be a part): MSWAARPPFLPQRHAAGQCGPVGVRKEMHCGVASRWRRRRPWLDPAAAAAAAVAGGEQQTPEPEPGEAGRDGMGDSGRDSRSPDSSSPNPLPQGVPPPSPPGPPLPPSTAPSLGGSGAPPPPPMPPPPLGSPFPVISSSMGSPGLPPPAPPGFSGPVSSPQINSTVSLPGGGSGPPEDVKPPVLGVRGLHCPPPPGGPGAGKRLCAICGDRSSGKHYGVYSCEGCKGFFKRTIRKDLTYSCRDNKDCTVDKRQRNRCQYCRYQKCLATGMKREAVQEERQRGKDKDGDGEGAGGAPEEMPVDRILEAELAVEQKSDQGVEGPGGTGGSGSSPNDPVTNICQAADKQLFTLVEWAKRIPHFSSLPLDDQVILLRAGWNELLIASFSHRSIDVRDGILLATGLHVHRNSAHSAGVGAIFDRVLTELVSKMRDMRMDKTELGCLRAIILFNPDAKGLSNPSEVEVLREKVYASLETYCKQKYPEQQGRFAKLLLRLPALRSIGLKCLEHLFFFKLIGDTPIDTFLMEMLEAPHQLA
Method in brief: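 Read-out: reporter mRNA induction via RT-PCR plus capillary electrophoresis fluorescence, analysed as signal increase relative to DMSO. Cells were human HepG2, transiently transfected with GAL4-UAS reporter constructs and chimeric receptor-Gal4 fusions, dosed for 24 h.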

[3] = biological target: human Thyroid Receptor alpha (THRa1), THRA (gene 7067) (UniProt P10827); test: ATG_THRa1_TRANS: Attagene TRANS-FACTORIAL HepG2 Assay for human Thyroid Receptor alpha (THRa1) (AID 2283014; active = hit-call score of the fitted dose curve at least 0.9, where 1 is the maximum)
Chain of human Thyroid Receptor alpha (THRa1), THRA (gene 7067) (P10827 whole entry, looked up, the tested form may be a part): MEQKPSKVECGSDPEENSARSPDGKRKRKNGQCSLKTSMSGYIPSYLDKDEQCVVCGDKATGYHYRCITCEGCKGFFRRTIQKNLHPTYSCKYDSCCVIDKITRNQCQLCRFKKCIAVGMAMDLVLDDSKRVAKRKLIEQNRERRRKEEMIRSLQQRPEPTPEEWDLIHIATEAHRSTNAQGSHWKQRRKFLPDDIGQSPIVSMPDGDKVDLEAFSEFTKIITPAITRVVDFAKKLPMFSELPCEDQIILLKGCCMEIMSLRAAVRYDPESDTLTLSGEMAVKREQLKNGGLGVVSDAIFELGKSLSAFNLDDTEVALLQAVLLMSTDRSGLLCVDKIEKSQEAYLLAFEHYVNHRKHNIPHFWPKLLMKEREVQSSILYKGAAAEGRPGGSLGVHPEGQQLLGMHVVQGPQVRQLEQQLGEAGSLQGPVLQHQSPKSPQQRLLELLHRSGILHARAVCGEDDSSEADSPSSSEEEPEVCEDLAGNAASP
Method in brief: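 Measured here is mRNA from a GAL4-UAS reporter in transfected HepG2 cells carrying a Gal4-fused receptor, 24 h post-dose. DMSO served as negative control and baseline.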

[4] = biological target: human Vitamin D Receptor (VDR), VDR (gene 7421) (UniProt P11473); test: ATG_VDR_TRANS: Attagene TRANS-FACTORIAL HepG2 Assay for human Vitamin D Receptor (VDR) (AID 2283022; active = hit-call score of the fitted dose curve at least 0.9, where 1 is the maximum)
Chain of human Vitamin D Receptor (VDR), VDR (gene 7421) (P11473 whole entry, looked up): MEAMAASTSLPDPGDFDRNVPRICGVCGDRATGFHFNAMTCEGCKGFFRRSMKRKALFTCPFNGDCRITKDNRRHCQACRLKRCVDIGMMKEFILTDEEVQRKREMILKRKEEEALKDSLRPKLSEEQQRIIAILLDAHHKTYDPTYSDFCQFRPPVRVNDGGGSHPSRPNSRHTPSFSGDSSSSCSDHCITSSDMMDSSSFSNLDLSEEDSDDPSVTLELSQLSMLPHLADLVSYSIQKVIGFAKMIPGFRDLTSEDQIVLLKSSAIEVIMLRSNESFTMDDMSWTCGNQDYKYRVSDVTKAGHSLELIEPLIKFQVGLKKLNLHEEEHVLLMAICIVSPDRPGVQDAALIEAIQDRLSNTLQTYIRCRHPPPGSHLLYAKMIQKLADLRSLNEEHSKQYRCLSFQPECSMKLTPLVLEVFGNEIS
Method in brief: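 Multiplexed TRANS reporter in HepG2; 24 h treatment; reporter mRNA by RT-PCR plus capillary electrophoresis; upregulation scored relative to DMSO.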

[5] = read-out: E-selectin (Homo sapiens) (UniProt P16581); test: BSK_3C_Eselectin: BioMAP Diversity Plus: 3C Assay for Eselectin Biomarker Activity (AID 2283015); details: primary human endothelial cells (HUVEC); actives raise or lower the signal
Method in brief: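 Endpoint derived by bidirectional fitting against DMSO vehicle; signal is ELISA-detected E-selectin from primary HUVEC at 24 h post-dosing, with parallel SRB staining (0.1% SRB, 560 nm) flagging cytotoxicity.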

[6] = read-out: Interleukin-1 alpha (IL1a), IL1A (gene 3552); test: BSK_BE3C_IL1a: BioMAP Diversity Plus: BE3C Assay for Interleukin-1 alpha (IL1a) Biomarker Activity (AID 2283016); details: primary human bronchial epithelial cells; actives raise or lower the signal
Method in brief: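 ELISA read-out of IL-1a from human lung bronchial epithelial primary cells, 24 h post-dose. Gain or loss of signal fitted relative to DMSO negative control.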

[7] = read-out: Monocyte Chemoattractant Protein-1 (MCP1), CCL2 (gene 6347); test: BSK_3C_MCP1: BioMAP Diversity Plus: 3C Assay for Monocyte Chemoattractant Protein-1 (MCP1) Biomarker Activity (AID 2283017); details: primary human endothelial cells (HUVEC); actives raise or lower the signal
Method in brief: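 Using human vascular primary endothelium, researchers measured MCP-1 by ELISA 24 h after treatment, with DMSO serving as negative control for bidirectional fitting.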

[8] = read-out: Monocyte Chemoattractant Protein-1 (MCP1), CCL2 (gene 6347); test: BSK_4H_MCP1: BioMAP Diversity Plus: 4H Assay for Monocyte Chemoattractant Protein-1 (MCP1) Biomarker Activity (AID 2283018); details: primary human endothelial cells (HUVEC); actives raise or lower the signal
Method in brief: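 HUVEC primary cells, 24 h post-dose, MCP-1 by ELISA. Gain or loss of signal fitted bidirectionally vs DMSO baseline. Cytotoxicity: SRB stain (0.1% after 10% TCA fixation), read 560 nm, parallel cultures.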

[9] = read-out: Human Leukocyte Antigen - DR isotype (HLADR), HLA-DRA (gene 3122); test: BSK_3C_HLADR: BioMAP Diversity Plus: 3C Assay for Human Leukocyte Antigen - DR isotype (HLADR) Biomarker Activity (AID 2283019); details: primary human endothelial cells (HUVEC); actives raise or lower the signal
Method in brief: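 Compound added to primary HUVEC cultures, 24 h incubation, then HLA-DR determined by ELISA; endpoint derived by bidirectional fitting relative to DMSO negative control.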

[10] = read-out: Interleukin-8 (IL8), CXCL8 (gene 3576); test: BSK_3C_IL8: BioMAP Diversity Plus: 3C Assay for Interleukin-8 (IL8) Biomarker Activity (AID 2283020); details: primary human endothelial cells (HUVEC); actives raise or lower the signal
Method in brief: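 HUVEC, 3C stimulation; 24 h compound exposure; IL-8 read by ELISA; gain or loss of signal fitted relative to DMSO control.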

[11] = read-out: Monokine induced gamma interferon (MIG), CXCL9 (gene 4283); test: BSK_3C_MIG: BioMAP Diversity Plus: 3C Assay for Monokine induced gamma interferon (MIG) Biomarker Activity (AID 2283021); details: primary human endothelial cells (HUVEC); actives raise or lower the signal;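 as to AC50: MIG protein level measured by immunoassay in the treated endothelial cultures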
Method in brief: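 HUVEC, 3C system; 24 h chemical exposure; MIG by ELISA; bidirectional fit vs DMSO baseline.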

[12] = BSK_3C_SRB: Viability Assessment in the BioMAP Diversity Plus: 3C Assay (AID 2283023); details: primary human endothelial cells (HUVEC);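 also: cells read 24 h after compound dosing; fitted both ways against DMSO so a hit may be signal rise or drop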
Method in brief: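 Overt cytotoxicity is gauged in parallel confluent HUVEC cultures by SRB total-protein staining at the time of biomarker measurement, 24 h after dosing. Gain or loss of signal is fitted versus DMSO.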

[13] = read-out: Matrix Metallopeptidase 1 (MMP1), MMP1 (gene 4312); test: BSK_BE3C_MMP1: BioMAP Diversity Plus: BE3C Assay for Matrix Metallopeptidase 1 (MMP1) Biomarker Activity (AID 2283024); details: primary human bronchial epithelial cells; actives raise or lower the signal
Method in brief: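 ELISA read-out of MMP1 in human lung bronchial epithelial primary cultures, 24 h post-dose; bidirectional curve fit vs DMSO baseline, gain or loss of signal scored.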

[14] = read-out: Pselectin, SELP (gene 6403); test: BSK_4H_Pselectin: BioMAP Diversity Plus: 4H Assay for Pselectin Biomarker Activity (AID 2283026); details: primary human endothelial cells (HUVEC); actives raise or lower the signal
Method in brief: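 HUVEC, 24 h chemical exposure; P-selectin read by ELISA. Bidirectional curve fit vs DMSO baseline; gain or loss of signal scored.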

[15] = BSK_4H_SRB: Viability Assessment in the BioMAP Diversity Plus: 4H Assay (AID 2283027); details: primary human endothelial cells (HUVEC);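 also: cells exposed to compound for 24 h before staining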;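 as to AC50: curves fitted both ways versus DMSO so AC50 may be loss or gain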
Method in brief: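 HUVEC, 24 h post-dose; 10% TCA fix, 0.1% SRB stain, A560 nm. Total protein = overt cytotoxicity, parallel to biomarker read. Bidirectional fit vs DMSO baseline.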

[16] = BSK_BE3C_SRB: Viability Assessment in the BioMAP Diversity Plus: BE3C Assay (AID 2283028); details: primary human bronchial epithelial cells;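 also: measured 24 h after chemical dosing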;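 as to AC50: fitted both ways so AC50 may mark signal gain or loss versus DMSO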
Method in brief: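 SRB total-protein staining (0.1%, after TCA fixation) of chemically dosed human bronchial epithelial primary cells at 24 h; DMSO serves as the negative control for bidirectional curve fitting.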

[17] = read-out: Thrombomodulin, THBD (gene 7056); test: BSK_3C_Thrombomodulin: BioMAP Diversity Plus: 3C Assay for Thrombomodulin Biomarker Activity (AID 2283029); details: primary human endothelial cells (HUVEC); actives raise or lower the signal
Method in brief: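 HUVEC, 3C conditions; compound 24 h; thrombomodulin by ELISA; bidirectional curve fit vs DMSO baseline; parallel SRB total-protein staining for cytotoxicity.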

[18] = read-out: Urokinase-type plasminogen activator receptor (uPAR), PLAUR (gene 5329); test: BSK_4H_uPAR: BioMAP Diversity Plus: 4H Assay for Urokinase-type plasminogen activator receptor (uPAR) Biomarker Activity (AID 2283030); details: primary human endothelial cells (HUVEC); actives raise or lower the signal
Method in brief: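 Endpoint derived via bidirectional curve fitting against DMSO baseline; readout was ELISA detection of uPAR on umbilical vein endothelial cells at 24 h post-treatment, with SRB-stained parallel cultures assessing cytotoxicity.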

[19] = read-out: Vascular endothelial growth factor receptor 2 (Homo sapiens) (UniProt P35968); test: BSK_4H_VEGFRII: BioMAP Diversity Plus: 4H Assay for Vascular endothelial growth factor receptor 2 (VEGFR2) Biomarker Activity (AID 2283031); details: primary human endothelial cells (HUVEC); actives raise or lower the signal;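 as to AC50: cell-surface VEGFR2 protein level quantified by ELISA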
Method in brief: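 In this multiplexed HUVEC system, biomarker ELISA was performed after 24 h chemical exposure. Parallel SRB staining (TCA fixation, 560 nm) tracked cytotoxicity; DMSO served as baseline.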

[20] = BSK_3C_Vis: BioMAP Diversity Plus: 3C Assay for Morphology Visualization (AID 2283025); details: primary human endothelial cells (HUVEC);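 also: fitted both ways so gain or loss versus DMSO counts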;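 as to AC50: light microscopy image of cell morphology used as background control; cells imaged 24 h after dosing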
Method in brief: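 HUVEC, 3C system; light microscopy of morphology at 24 h post-dose. Bidirectional fit vs DMSO baseline. Secondary readout, background-control function.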

Measured: AC50

Chain of E-selectin (Homo sapiens) (P16581 whole entry, looked up): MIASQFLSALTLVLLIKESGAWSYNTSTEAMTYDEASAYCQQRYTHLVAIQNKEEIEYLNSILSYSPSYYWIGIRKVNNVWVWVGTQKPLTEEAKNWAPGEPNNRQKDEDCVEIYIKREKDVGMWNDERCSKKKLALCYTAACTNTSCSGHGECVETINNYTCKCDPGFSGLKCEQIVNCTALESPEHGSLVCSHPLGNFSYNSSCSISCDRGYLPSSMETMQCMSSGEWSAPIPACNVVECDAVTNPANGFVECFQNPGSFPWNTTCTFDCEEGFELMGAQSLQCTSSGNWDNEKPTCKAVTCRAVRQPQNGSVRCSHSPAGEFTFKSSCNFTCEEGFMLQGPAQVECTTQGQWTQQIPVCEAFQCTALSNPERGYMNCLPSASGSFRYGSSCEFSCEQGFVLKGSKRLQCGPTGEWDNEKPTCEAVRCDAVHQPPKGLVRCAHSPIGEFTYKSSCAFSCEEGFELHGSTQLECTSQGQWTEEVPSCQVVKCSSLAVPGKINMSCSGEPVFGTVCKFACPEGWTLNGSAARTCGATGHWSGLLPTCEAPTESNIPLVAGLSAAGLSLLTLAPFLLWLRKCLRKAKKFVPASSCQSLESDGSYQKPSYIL

Cc1cc(=O)oc2cc(O)ccc12
inactive: [1] | [2] | [3] | [4]

CC1COCc2cc3c(cc21)C(C)(C)C(C)C3(C)C (configuration not stated)
active: [2] 8.91 µM | [4] 128 µM
inactive: [1] | [3]

O=S(=O)(O)C(F)(F)C(F)(F)C(F)(F)C(F)(F)C(F)(F)C(F)(F)C(F)(F)C(F)(F)C(F)(F)C(F)(F)F
active: [5] 10.2 µM | [6] 13.3 µM and 10.6 µM | [12] 18.5 µM and 14.5 µM | [13] 3.54 µM | [16] 12.9 µM and 10.8 µM
inactive: [1] | [2] | [5] | [7] | [8] | [9] | [10] | [11] | [4] | [13] | [14] | [15] | [17] | [18] | [19]

Oc1cccc2c(O)cccc12
inactive: [1] | [2] | [3] | [4]

C=CC(C)(CCC=C(C)C)OC(C)=O (configuration not stated)
active: [5] 32.1 µM | [7] 35.2 µM | [8] 27 µM | [9] 28.2 µM | [12] 28.9 µM | [20] 37.4 µM | [14] 31 µM | [15] 34.2 µM | [18] 28.9 µM | [19] 31.5 µM
inactive: [1] | [2] | [6] | [10] | [11] | [4] | [13] | [16] | [17]

C=CC(=O)OCCC(F)(F)C(F)(F)C(F)(F)C(F)(F)C(F)(F)C(F)(F)C(F)(F)C(F)(F)F
inactive: [1] | [2] | [3] | [5] | [6] | [7] | [8] | [9] | [10] | [11] | [12] | [13] | [14] | [15] | [16] | [17] | [18] | [19]

O=CC(F)(F)C(F)(F)C(F)(F)C(F)F
inactive: [1] | [2] | [3] | [4]

CC(C)[C@@H]1CC[C@@H](C)C[C@H]1O
inactive: [1] | [2] | [3] | [4]

CC(=O)CC(C)C
inactive: [1] | [2] | [3] | [4]

C=Cc1ccc(O)c(OC)c1
inactive: [1] | [2] | [3] | [4]

CC[N+](CC)(CC)Cc1ccccc1
inactive: [1] | [2] | [5] | [6] | [7] | [8] | [9] | [10] | [11] | [4] | [12] | [13] | [20] | [14] | [15] | [16] | [17] | [18] | [19]

O=C(Nc1cccc([N+](=O)[O-])c1)c1cc2ccccc2cc1O
inactive: [1] | [2] | [4]
active: [3] 17.5 µM

COc1cc([N+](=O)[O-])ccc1N
inactive: [1] | [2] | [3] | [4]

C=CC(=O)OCCC(F)(F)C(F)(F)C(F)(F)C(F)(F)C(F)(F)C(F)(F)F
inactive: [1] | [2] | [3] | [4]

CCCCc1oc2ccccc2c1C(=O)c1cc(I)c(OCCN(CC)CC)c(I)c1
inactive: [1] | [2] | [17]
active: [5] 24.1 µM | [6] 17.1 µM | [7] 21.6 µM | [8] 15.1 µM | [9] 9.35 µM | [10] 17.7 µM | [11] 25.7 µM | [4] 47.5 µM | [12] 8.48 µM | [13] 25 µM | [20] 9.65 µM | [14] 9.72 µM | [15] 13.1 µM | [16] 25.4 µM | [18] 15.1 µM | [19] 21.2 µM

NS(=O)(=O)O
inactive: [1] | [2] | [3] | [4]

O=CC(F)(F)C(F)(F)C(F)(F)F
inactive: [1] | [2] | [3] | [4]

O=c1cc(-c2ccccc2)oc2ccc3ccccc3c12
inactive: [1] | [2] | [3] | [4]

CCCCCCOC(=O)c1ccc(O)cc1
active: [2] 33.4 µM
inactive: [1] | [3] | [4]

CNNCc1ccc(C(=O)NC(C)C)cc1
inactive: [1] | [2] | [3] | [4]

O=C(Nc1ccc(Cl)c(Cl)c1)c1cc(Cl)cc(Cl)c1O
active: [3] 1.35 µM
inactive: [1] | [2] | [4]

C[N+](C)(CCCNS(=O)(=O)CCC(F)(F)C(F)(F)C(F)(F)C(F)(F)C(F)(F)C(F)(F)F)CC(=O)[O-]
inactive: [1] | [2] | [3] | [4]

Cc1ccc(C(=O)c2ccccc2)cc1
inactive: [1] | [3] | [6] | [11] | [13] | [16] | [17] | [18] | [19]
active: [2] 75.9 µM | [5] 28.2 µM | [7] 4.38 µM | [8] 27 µM | [9] 28.2 µM | [10] 0.0156 µM | [12] 31.5 µM | [20] 38.9 µM | [14] 31.2 µM | [15] 36.5 µM
